A number with no mark means an inactive call. Activity calls are given as the source filed them.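 Rule for the calls, unless noted: active = fluorescence slope higher than the sample average by over 3 SD (cut at about -0.22 in these data, passing the limit was not always enough); inactive = the rest.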

Voltage-gated potassium channel subunit beta-2 (Rattus norvegicus), sequence (P62483 whole entry, looked up): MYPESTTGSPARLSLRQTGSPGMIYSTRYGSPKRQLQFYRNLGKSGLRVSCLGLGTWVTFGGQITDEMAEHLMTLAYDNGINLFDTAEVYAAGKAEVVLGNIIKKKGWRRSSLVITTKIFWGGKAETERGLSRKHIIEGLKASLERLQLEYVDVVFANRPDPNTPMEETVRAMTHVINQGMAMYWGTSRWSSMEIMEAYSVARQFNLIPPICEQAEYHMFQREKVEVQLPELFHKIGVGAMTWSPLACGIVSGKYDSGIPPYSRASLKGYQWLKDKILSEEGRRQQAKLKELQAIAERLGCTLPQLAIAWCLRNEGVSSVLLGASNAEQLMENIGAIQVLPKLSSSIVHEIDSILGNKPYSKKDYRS

The first assay has as its target Voltage-gated potassium channel subunit beta-2 (Rattus norvegicus) (UniProt P62483). As to the kind of experiment: inhibitors of rat Kvbeta2 reductase activity – biochemical, NADPH fluorescence, primary screen (AID 622).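 Note: slope of raw intensity against log time taken from 70 to 1610 s.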 The conditions noted are these: recombinant KvBeta, 4-cyanobenzaldehyde reduction, at 10 µM, active compounds read high.
As to `Cc1cccc(C)c1N1C(=O)C2ON(c3ccccc3)C(c3ccncc3)C2C1=O` (stereo unspecified), the fluorescence slope was -0.442.
The same measure, in the same setting: in the case of `COc1ccc(C2C=C(c3ccc(Cl)cc3)Nc3nc(NC(C)=O)nn32)cc1` (stereo unspecified) it was -0.144.
On to `CC(C)Cc1ccc(C(C)C(=O)O)cc1` (stereo unspecified), for which the fluorescence slope was -0.469.
As to `COCCCNc1nc(-c2ccncc2)nc2ccccc12`, the fluorescence slope is -0.514.
The same measure, in the same setting: in the case of `CCCOC(=O)C1[C@H]2C(=O)N(Cc3ccco3)C[C@]23C=C[C@H]1O3` (stereo partly specified) it was -0.424; in that of `COc1ccc(CNC(=O)[C@H](C)NC(=O)C2CCN(S(=O)(=O)c3ccc(C)cc3)CC2)cc1`, -0.475; in that of `N#C/C(=N\O)c1nc(-c2ccccc2)cs1`, -0.418.
The same measure, in the same setting: with `Oc1ccc(Br)cc1-c1cc(-c2ccccc2F)[nH]n1` the figure was -0.479.
Turning to `COc1ccc(/C(O)=C2/C(=O)C(=O)N(CCN3CCOCC3)C2c2ccccn2)cc1OC` (stereo unspecified), the fluorescence slope is -0.419.
Turning to `CCOc1ccc(/C(O)=C2/C(=O)C(=O)N(c3nc(C)c(C)s3)C2c2ccco2)cc1` (stereo unspecified), the fluorescence slope was -0.39.
For `O=C1C2ON(c3ccccc3)C(c3ccncc3)C2C(=O)N1c1ccccc1` (stereo unspecified), the fluorescence slope was -0.419.
In the case of `CCOC(=O)N1CCN(/C=C(\C#N)c2nc3ccccc3s2)CC1`, the fluorescence slope is -0.404.
Consider `CCOc1ccc(C2C(C(=O)c3ccc(C)o3)=C(O)C(=O)N2CCN2CCOCC2)cc1OC` (stereo unspecified), for which the fluorescence slope is -0.458.
Take `O=C(O)CCCCCN1C(=O)CCC1=O`: the fluorescence slope was -0.456.
Consider `CC(=O)O[C@H]1C(=O)[C@]2(C)[C@H]([C@H](OC(=O)c3ccccc3)[C@]3(O)C[C@H](OC(=O)[C@H](O)[C@@H](NC(=O)c4ccccc4)c4ccccc4)C(C)=C1C3(C)C)[C@]1(OC(C)=O)CO[C@@H]1C[C@@H]2O`, for which the fluorescence slope is -0.449.
In the case of `CC[N+](C)(C)Cc1ccccc1Br`, the fluorescence slope was -0.502.
On to `O=C1C(CCS(=O)c2ccccc2)C(=O)N(c2ccccc2)N1c1ccccc1` (stereo unspecified), for which the fluorescence slope is -0.436.
As to `Cc1ccc(N2C(=O)C3ON(c4ccccc4)C(c4ccncc4)C3C2=O)c(C)c1` (stereo unspecified), the fluorescence slope was -0.437.
The same measure, in the same setting: with `N#Cc1nc(-c2ccccc2Cl)oc1N1CCCCC1` the figure was -0.535; with `CC1=CC(c2ccccc2)n2nc(N3C(=O)C4CC=CCC4C3=O)nc2N1` (stereo unspecified), -0.41.
The same measure, in the same setting: in the case of `CCN(CC)CCn1c(O)c(N=O)c2ccccc21` it was -0.482.
Regarding `Cc1ccc2nc(NCc3ccccc3)[nH]c2c1`, the fluorescence slope was -0.447.
As to `COc1cccc(-c2nc(NC(C)(C)C)c3ccccc3n2)c1O`, the fluorescence slope was -0.422.
With `O=C1C2ON(c3ccccc3)C(c3ccncc3)C2C(=O)N1c1ccc(Br)cc1` (stereo unspecified), the fluorescence slope is -0.414.
Same read-out and setting: with `CCC(=O)O[C@@H]1CC(=O)O[C@H](C)CC=CC=C[C@@H](O)[C@H](C)C[C@H](CC=O)[C@H](O[C@H]2O[C@H](C)[C@@H](O[C@H]3C[C@@](C)(O)[C@@H](OC(=O)CC)[C@H](C)O3)[C@H](N(C)C)[C@H]2O)[C@H]1OC` the figure was -0.525; with `O=C1CC(N(O)C2CC(=O)N(Cc3ccccc3)C2=O)C(=O)N1Cc1ccccc1` (stereo unspecified), -0.433; with `CC1(C)CC(NC(=O)C23CCC(C)(/C(=N/O)C2)C3(C)C)CC(C)(C)N1` (stereo unspecified), -0.399.
With `O=c1[nH]c(-c2ccccn2)nc2ccccc12`, the fluorescence slope was -0.555.
With `Cc1nnc(SCC2=C(C(=O)O)N3C(=O)[C@@H](NC(=O)Cn4cnnn4)[C@H]3SC2)s1`, the fluorescence slope is -0.495.
In the case of `O=C(O)c1cc(=O)c2c(OCC(O)COc3cccc4oc(C(=O)O)cc(=O)c34)cccc2o1`, the fluorescence slope was -0.505.
On to `c1ccc(-c2nc(NCC3CCCO3)c3ccccc3n2)nc1` (stereo unspecified), for which the fluorescence slope is -0.436.
As to `CC[C@H]1OC(=O)C[C@@H](O)[C@H](C)[C@@H](O[C@@H]2O[C@H](C)C[C@H](N(C)C)[C@H]2O)[C@@H](CC=O)C[C@@H](C)C(=O)C=C[C@]2(C)O[C@H]2[C@@H]1C`, the fluorescence slope is -0.498.
The same measure, in the same setting: with `CC(C)NCC(O)COc1cccc2[nH]ccc12` (stereo unspecified) the figure was -0.46.
As to `Cc1ccc2cc(CN(C(=O)c3ccco3)c3ccccc3C)c(=O)[nH]c2c1`, the fluorescence slope was -0.477.
Take `CN1CCN(Cc2c(O)ccc3c(-c4ccccc4)cc(=O)oc23)CC1`: the fluorescence slope is -0.269.
For the compound `Cc1cc(N2C(=O)C(=O)/C(=C(/O)c3ccccc3)C2c2cccc(Br)c2)no1` (stereo unspecified), the fluorescence slope is -0.473.
For `COc1ccc(C(=O)Nc2nc(N)n(-c3ccccc3)n2)cc1OC`, the fluorescence slope was -0.426.
As for `Cc1ccc(N2C(=O)C3ON(c4ccccc4)C(c4ccncc4)C3C2=O)cc1` (stereo unspecified), the fluorescence slope was -0.416.

Another assay shares this target. As to the kind of experiment: enhancers of rat Kvbeta2 NADPH turnover – biochemical, NADPH fluorescence, primary screen (AID 623;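 active = NADPH fluorescence slope more negative than the mean of all samples by about 3 SD, 99.7% confidence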;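 note: fluorescence intensity change per second fitted from 20 to 320 s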). The conditions noted are these: Recombinant KvBeta, NADPH fluorescence decrease slope, 10 min; at 10 µM; active compounds read low.
In the case of `Cc1cccc(C)c1N1C(=O)C2ON(c3ccccc3)C(c3ccncc3)C2C1=O` (stereo unspecified), the NADPH fluorescence slope was -0.000159.
On to `COc1ccc(C2C=C(c3ccc(Cl)cc3)Nc3nc(NC(C)=O)nn32)cc1` (stereo unspecified), for which the NADPH fluorescence slope was 4.9e-05.
In the case of `CC(C)Cc1ccc(C(C)C(=O)O)cc1` (stereo unspecified), the NADPH fluorescence slope is -4.6e-05.
As to `COCCCNc1nc(-c2ccncc2)nc2ccccc12`, the NADPH fluorescence slope is -8.3e-05.
The same measure, in the same setting: with `CCCOC(=O)C1[C@H]2C(=O)N(Cc3ccco3)C[C@]23C=C[C@H]1O3` (stereo partly specified) the figure was -0.000134; with `COc1ccc(CNC(=O)[C@H](C)NC(=O)C2CCN(S(=O)(=O)c3ccc(C)cc3)CC2)cc1`, -9.4e-05; with `N#C/C(=N\O)c1nc(-c2ccccc2)cs1`, -0.000175.
Turning to `Oc1ccc(Br)cc1-c1cc(-c2ccccc2F)[nH]n1`, the NADPH fluorescence slope was -9.7e-05.
On to `COc1ccc(/C(O)=C2/C(=O)C(=O)N(CCN3CCOCC3)C2c2ccccn2)cc1OC` (stereo unspecified), for which the NADPH fluorescence slope was -9.3e-05.
On the same count and under the same terms, in the case of `CCOc1ccc(/C(O)=C2/C(=O)C(=O)N(c3nc(C)c(C)s3)C2c2ccco2)cc1` (stereo unspecified) it was -5.6e-05; in that of `O=C1C2ON(c3ccccc3)C(c3ccncc3)C2C(=O)N1c1ccccc1` (stereo unspecified), -0.000134; in that of `CCOC(=O)N1CCN(/C=C(\C#N)c2nc3ccccc3s2)CC1`, -0.000116.
Consider `CCOc1ccc(C2C(C(=O)c3ccc(C)o3)=C(O)C(=O)N2CCN2CCOCC2)cc1OC` (stereo unspecified), for which the NADPH fluorescence slope was -2.1e-05.
With `O=C(O)CCCCCN1C(=O)CCC1=O`, the NADPH fluorescence slope was -0.000125.
For `CC(=O)O[C@H]1C(=O)[C@]2(C)[C@H]([C@H](OC(=O)c3ccccc3)[C@]3(O)C[C@H](OC(=O)[C@H](O)[C@@H](NC(=O)c4ccccc4)c4ccccc4)C(C)=C1C3(C)C)[C@]1(OC(C)=O)CO[C@@H]1C[C@@H]2O`, the NADPH fluorescence slope is -1.6e-05.
For `CC[N+](C)(C)Cc1ccccc1Br`, the NADPH fluorescence slope was 1.7e-05.
As to `O=C1C(CCS(=O)c2ccccc2)C(=O)N(c2ccccc2)N1c1ccccc1` (stereo unspecified), the NADPH fluorescence slope was -4.2e-05.
With `Cc1ccc(N2C(=O)C3ON(c4ccccc4)C(c4ccncc4)C3C2=O)c(C)c1` (stereo unspecified), the NADPH fluorescence slope was -0.000117.
As for `N#Cc1nc(-c2ccccc2Cl)oc1N1CCCCC1`, the NADPH fluorescence slope was -6.6e-05.
On to `CC1=CC(c2ccccc2)n2nc(N3C(=O)C4CC=CCC4C3=O)nc2N1` (stereo unspecified), for which the NADPH fluorescence slope was -0.000143.
Consider `CCN(CC)CCn1c(O)c(N=O)c2ccccc21`, for which the NADPH fluorescence slope is -3.1e-05.
The same measure, in the same setting: in the case of `Cc1ccc2nc(NCc3ccccc3)[nH]c2c1` it was -0.00018; in that of `COc1cccc(-c2nc(NC(C)(C)C)c3ccccc3n2)c1O`, -0.000132; in that of `O=C1C2ON(c3ccccc3)C(c3ccncc3)C2C(=O)N1c1ccc(Br)cc1` (stereo unspecified), -0.000135.
For `CCC(=O)O[C@@H]1CC(=O)O[C@H](C)CC=CC=C[C@@H](O)[C@H](C)C[C@H](CC=O)[C@H](O[C@H]2O[C@H](C)[C@@H](O[C@H]3C[C@@](C)(O)[C@@H](OC(=O)CC)[C@H](C)O3)[C@H](N(C)C)[C@H]2O)[C@H]1OC`, the NADPH fluorescence slope is -4.8e-05.
The same measure, in the same setting: in the case of `O=C1CC(N(O)C2CC(=O)N(Cc3ccccc3)C2=O)C(=O)N1Cc1ccccc1` (stereo unspecified) it was -5.6e-06.
Take `CC1(C)CC(NC(=O)C23CCC(C)(/C(=N/O)C2)C3(C)C)CC(C)(C)N1` (stereo unspecified): the NADPH fluorescence slope was -0.000147.
On to `O=c1[nH]c(-c2ccccn2)nc2ccccc12`, for which the NADPH fluorescence slope was -4.4e-05.
Turning to `Cc1nnc(SCC2=C(C(=O)O)N3C(=O)[C@@H](NC(=O)Cn4cnnn4)[C@H]3SC2)s1`, the NADPH fluorescence slope was -4.7e-05.
Consider `O=C(O)c1cc(=O)c2c(OCC(O)COc3cccc4oc(C(=O)O)cc(=O)c34)cccc2o1`, for which the NADPH fluorescence slope was -6.1e-05.
Still for that read-out and setting: with `c1ccc(-c2nc(NCC3CCCO3)c3ccccc3n2)nc1` (stereo unspecified) the figure was -0.000131; with `CC[C@H]1OC(=O)C[C@@H](O)[C@H](C)[C@@H](O[C@@H]2O[C@H](C)C[C@H](N(C)C)[C@H]2O)[C@@H](CC=O)C[C@@H](C)C(=O)C=C[C@]2(C)O[C@H]2[C@@H]1C`, -2.6e-05; with `CC(C)NCC(O)COc1cccc2[nH]ccc12` (stereo unspecified), -4.4e-05.
As for `Cc1ccc2cc(CN(C(=O)c3ccco3)c3ccccc3C)c(=O)[nH]c2c1`, the NADPH fluorescence slope was 1.8e-05.
Consider `CN1CCN(Cc2c(O)ccc3c(-c4ccccc4)cc(=O)oc23)CC1`, for which the NADPH fluorescence slope was -2.1e-05.
As for `Cc1cc(N2C(=O)C(=O)/C(=C(/O)c3ccccc3)C2c2cccc(Br)c2)no1` (stereo unspecified), the NADPH fluorescence slope is -3.5e-05.
For the compound `COc1ccc(C(=O)Nc2nc(N)n(-c3ccccc3)n2)cc1OC`, the NADPH fluorescence slope is -0.000152.
In the case of `Cc1ccc(N2C(=O)C3ON(c4ccccc4)C(c4ccncc4)C3C2=O)cc1` (stereo unspecified), the NADPH fluorescence slope is -0.000456 (active).

The values are drawn from PubChem BioAssay.
